Data reported in PubChem BioAssay (EPA / NIEHS).
Results filed as inconclusive are left out. Activity calls are given as the source filed them. Rule for the calls, unless noted: active = hit-call score of the fitted dose curve at least 0.9, where 1 is the maximum; inactive = score below 0.9.

Legend:
[1] = read-out: Human Leukocyte Antigen - DR isotype (HLADR), HLA-DRA (gene 3122); experiment: BSK_3C_HLADR: BioMAP Diversity Plus: 3C Assay for Human Leukocyte Antigen - DR isotype (HLADR) Biomarker Activity (AID 2283019); conditions: primary human endothelial cells (HUVEC); actives raise or lower the signal
Summary of the method: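 Compound added to primary HUVEC cultures, 24 h incubation, then HLA-DR determined by ELISA; endpoint derived by bidirectional fitting relative to DMSO negative control.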

[2] = read-out: Interleukin-8 (IL8), CXCL8 (gene 3576); experiment: BSK_3C_IL8: BioMAP Diversity Plus: 3C Assay for Interleukin-8 (IL8) Biomarker Activity (AID 2283020); conditions: primary human endothelial cells (HUVEC); actives raise or lower the signal
Summary of the method: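 Primary human umbilical vein endothelial cells (3C system) were exposed to test chemical for 24 h, then IL-8 was quantified by ELISA. Responses were fitted bidirectionally against DMSO vehicle as baseline.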

[3] = read-out: Monokine induced gamma interferon (MIG), CXCL9 (gene 4283); experiment: BSK_3C_MIG: BioMAP Diversity Plus: 3C Assay for Monokine induced gamma interferon (MIG) Biomarker Activity (AID 2283021); conditions: primary human endothelial cells (HUVEC); actives raise or lower the signal;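 for AC50: MIG protein level measured by immunoassay in the treated endothelial cultures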
Summary of the method: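 Primary human umbilical vein endothelial cells in the 3C system were exposed to chemical for 24 h, after which MIG was quantified by ELISA. Activity was fitted bidirectionally against DMSO as negative control and baseline.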

[4] = target: human Vitamin D Receptor (VDR), VDR (gene 7421) (UniProt P11473); experiment: ATG_VDR_TRANS: Attagene TRANS-FACTORIAL HepG2 Assay for human Vitamin D Receptor (VDR) (AID 2283022; active = hit-call score of the fitted dose curve at least 0.9, where 1 is the maximum)
Summary of the method: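 Multiplexed TRANS reporter in HepG2; 24 h treatment; reporter mRNA by RT-PCR plus capillary electrophoresis; upregulation scored relative to DMSO.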

[5] = BSK_3C_SRB: Viability Assessment in the BioMAP Diversity Plus: 3C Assay (AID 2283023); conditions: primary human endothelial cells (HUVEC);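 note: cells read 24 h after compound dosing; fitted both ways against DMSO so a hit may be signal rise or drop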
Summary of the method: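 Overt cytotoxicity is gauged in parallel confluent HUVEC cultures by SRB total-protein staining at the time of biomarker measurement, 24 h after dosing. Gain or loss of signal is fitted versus DMSO.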

[6] = read-out: Matrix Metallopeptidase 1 (MMP1), MMP1 (gene 4312); experiment: BSK_BE3C_MMP1: BioMAP Diversity Plus: BE3C Assay for Matrix Metallopeptidase 1 (MMP1) Biomarker Activity (AID 2283024); conditions: primary human bronchial epithelial cells; actives raise or lower the signal
Summary of the method: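 Primary human bronchial epithelial cells were dosed with test chemicals, and MMP1 levels were measured by ELISA 24 h later. Data were fitted bidirectionally against DMSO as the negative control and activity baseline.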

[7] = BSK_3C_Vis: BioMAP Diversity Plus: 3C Assay for Morphology Visualization (AID 2283025); conditions: primary human endothelial cells (HUVEC);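 note: fitted both ways so gain or loss versus DMSO counts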
Summary of the method: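 Human umbilical vein endothelial cells in the 3C system were imaged by light microscopy 24 h after chemical dosing to record cell morphology. Activity was fitted bidirectionally against DMSO as negative control and baseline; the endpoint serves as a background control.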

[8] = read-out: Pselectin, SELP (gene 6403); experiment: BSK_4H_Pselectin: BioMAP Diversity Plus: 4H Assay for Pselectin Biomarker Activity (AID 2283026); conditions: primary human endothelial cells (HUVEC); actives raise or lower the signal
Summary of the method: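 Primary human umbilical vein endothelial cells were exposed to test chemical for 24 h, then cell-surface P-selectin was quantified by ELISA. Activity was fitted bidirectionally against DMSO as negative control and baseline.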

[9] = BSK_4H_SRB: Viability Assessment in the BioMAP Diversity Plus: 4H Assay (AID 2283027); conditions: primary human endothelial cells (HUVEC);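 note: cells exposed to compound for 24 h before staining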;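 for AC50: curves fitted both ways versus DMSO so AC50 may be loss or gain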
Summary of the method: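 Absorbance at 560 nm of SRB-stained total protein served as the viability read-out in confluent primary human umbilical vein endothelium 24 h after chemical treatment. Curves were fitted bidirectionally against DMSO as negative control.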

[10] = BSK_BE3C_SRB: Viability Assessment in the BioMAP Diversity Plus: BE3C Assay (AID 2283028); conditions: primary human bronchial epithelial cells;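 for AC50: fitted both ways so AC50 may mark signal gain or loss versus DMSO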
Summary of the method: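 SRB total-protein staining (0.1%, after TCA fixation) of chemically dosed human bronchial epithelial primary cells at 24 h; DMSO serves as the negative control for bidirectional curve fitting.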

[11] = read-out: Thrombomodulin, THBD (gene 7056); experiment: BSK_3C_Thrombomodulin: BioMAP Diversity Plus: 3C Assay for Thrombomodulin Biomarker Activity (AID 2283029); conditions: primary human endothelial cells (HUVEC); actives raise or lower the signal
Summary of the method: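 Primary human umbilical vein endothelial cells (3C system) were exposed to chemical for 24 h, then thrombomodulin levels were measured by ELISA. Activity was fitted bidirectionally against the DMSO negative control as baseline.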

[12] = read-out: Urokinase-type plasminogen activator receptor (uPAR), PLAUR (gene 5329); experiment: BSK_4H_uPAR: BioMAP Diversity Plus: 4H Assay for Urokinase-type plasminogen activator receptor (uPAR) Biomarker Activity (AID 2283030); conditions: primary human endothelial cells (HUVEC); actives raise or lower the signal
Summary of the method: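 Endpoint derived via bidirectional curve fitting against DMSO baseline; readout was ELISA detection of uPAR on umbilical vein endothelial cells at 24 h post-treatment, with SRB-stained parallel cultures assessing cytotoxicity.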

[13] = read-out: Vascular endothelial growth factor receptor 2 (Homo sapiens) (UniProt P35968); experiment: BSK_4H_VEGFRII: BioMAP Diversity Plus: 4H Assay for Vascular endothelial growth factor receptor 2 (VEGFR2) Biomarker Activity (AID 2283031); conditions: primary human endothelial cells (HUVEC); actives raise or lower the signal;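 for AC50: cell-surface VEGFR2 protein level quantified by ELISA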
Summary of the method: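 In this multiplexed HUVEC system, biomarker ELISA was performed after 24 h chemical exposure. Parallel SRB staining (TCA fixation, 560 nm) tracked cytotoxicity; DMSO served as baseline.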

[14] = read-out: Human Leukocyte Antigen - DR isotype (HLADR), HLA-DRA (gene 3122); experiment: BSK_BE3C_HLADR: BioMAP Diversity Plus: BE3C Assay for Human Leukocyte Antigen - DR isotype (HLADR) Biomarker Activity (AID 2283032); conditions: primary human bronchial epithelial cells; actives raise or lower the signal
Summary of the method: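 Human primary bronchial epithelial cells in the BE3C system were exposed to chemicals for 24 h, after which HLA-DR levels were quantified by ELISA. Activity was fitted bidirectionally, gain or loss of signal, against DMSO as negative control and baseline.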

[15] = read-out: Vascular cell adhesion molecule 1 (VCAM1), VCAM1 (gene 7412); experiment: BSK_4H_VCAM1: BioMAP Diversity Plus: 4H Assay for Vascular cell adhesion molecule 1 (VCAM1) Biomarker Activity (AID 2283033); conditions: primary human endothelial cells (HUVEC); actives raise or lower the signal
Summary of the method: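 Primary human umbilical vein endothelial cells were exposed to chemicals for 24 h, after which VCAM-1 was quantified by ELISA. Responses were fitted bidirectionally against DMSO as negative control and activity baseline.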

[16] = read-out: Interferon-gamma inducible Protein 10 (IP10), CXCL10 (gene 3627); experiment: BSK_BE3C_IP10: BioMAP Diversity Plus: BE3C Assay for Interferon-gamma inducible Protein 10 (IP10) Biomarker Activity (AID 2283034); conditions: primary human bronchial epithelial cells; actives raise or lower the signal
Summary of the method: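 Human primary bronchial epithelial cells were exposed to chemicals for 24 hours, after which IP-10 levels were measured by ELISA. Data were fitted bidirectionally against DMSO, which served as the negative control and activity baseline.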

[17] = read-out: Monokine induced gamma interferon (MIG), CXCL9 (gene 4283); experiment: BSK_BE3C_MIG: BioMAP Diversity Plus: BE3C Assay for Monokine induced gamma interferon (MIG) Biomarker Activity (AID 2283035); conditions: primary human bronchial epithelial cells; actives raise or lower the signal;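 note: MIG protein measured by ELISA in BE3C cultures after 24 h of dosing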
Summary of the method: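 MIG level was determined by ELISA after 24 h chemical treatment of primary human bronchial epithelial cells. Values were fitted bidirectionally with DMSO as the negative control and activity baseline.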

[18] = read-out: Transforming growth factor beta 1 (TGFb1), TGFB1 (gene 7040); experiment: BSK_BE3C_TGFb1: BioMAP Diversity Plus: BE3C Assay for Transforming growth factor beta 1 (TGFb1) Biomarker Activity (AID 2283036); conditions: primary human bronchial epithelial cells; actives raise or lower the signal
Summary of the method: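 Human primary bronchial epithelial cells (BE3C system) were dosed with chemical and TGF-b1 levels measured by ELISA at 24 h. Activity was fitted bidirectionally relative to DMSO negative control as baseline.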

[19] = read-out: Plasminogen activator inhibitor-1 (PAI1), SERPINE1 (gene 5054); experiment: BSK_BE3C_PAI1: BioMAP Diversity Plus: BE3C Assay for Plasminogen activator inhibitor-1 (PAI1) Biomarker Activity (AID 2283037); conditions: primary human bronchial epithelial cells; actives raise or lower the signal
Summary of the method: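 Human primary bronchial epithelial cells were exposed to chemical for 24 h, then PAI-1 was quantified by ELISA. Activity was fitted bidirectionally relative to the DMSO negative control baseline.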

[20] = read-out: urokinase plasminogen activator (uPA), PLAU (gene 5328); experiment: BSK_BE3C_uPA: BioMAP Diversity Plus: BE3C Assay for urokinase plasminogen activator (uPA) Biomarker Activity (AID 2283038); conditions: primary human bronchial epithelial cells; actives raise or lower the signal
Summary of the method: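 Using confluent primary human lung bronchial epithelial cultures, we dosed chemicals, waited 24 h, then ran a uPA ELISA, fitting bidirectionally against DMSO.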

Measured: AC50

Sequence of human Vitamin D Receptor (VDR), VDR (gene 7421) (P11473 whole entry, looked up): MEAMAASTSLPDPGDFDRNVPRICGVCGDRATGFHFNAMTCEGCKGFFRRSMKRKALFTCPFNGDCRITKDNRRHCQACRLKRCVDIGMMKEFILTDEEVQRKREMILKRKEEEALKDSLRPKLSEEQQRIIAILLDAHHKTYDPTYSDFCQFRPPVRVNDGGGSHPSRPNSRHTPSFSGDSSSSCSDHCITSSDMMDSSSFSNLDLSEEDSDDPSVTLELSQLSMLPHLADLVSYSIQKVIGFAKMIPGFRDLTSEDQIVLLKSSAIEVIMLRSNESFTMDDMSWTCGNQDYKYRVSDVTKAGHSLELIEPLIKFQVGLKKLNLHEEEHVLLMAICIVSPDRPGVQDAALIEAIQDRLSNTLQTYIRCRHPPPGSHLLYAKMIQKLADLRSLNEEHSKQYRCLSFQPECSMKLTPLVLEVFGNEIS

BrCCBr
inactive: all assays above

OCc1ccco1
not listed: [12] | [17]
inactive: all other assays above

CCNc1nc(NC(C)(C)C)nc(SC)n1
active: [1] 20 µM
not listed: [13] | [17]
inactive: all other assays above

NC(=O)O
not listed: [12]
inactive: all other assays above

Nc1ccc(-c2ccc(N)c(Cl)c2)cc1Cl
active: [1] 2.43 µM | [5] 2.21 µM | [7] 13.7 µM | [9] 2.76 µM | [12] 10.6 µM | [15] 9.55 µM
not listed: [17]
inactive: all other assays above

CC(C)CCCCCCOC(=O)c1ccccc1C(=O)OCCCCCCC(C)C
not listed: [12]
inactive: all other assays above

O=Cc1cccc(Oc2ccccc2)c1
inactive: all assays above

O=C(Nc1ccc2[nH]ccc2c1)c1cc2cc(F)ccc2n1Cc1cccc(F)c1
inactive: [4] | [11] | [18] | [20]
active: [1] 7.97 µM | [2] 6.43 µM | [3] 10.4 µM | [5] 8.66 µM | [6] 9.72 µM | [7] 12.8 µM | [8] 7.85 µM | [9] 10 µM | [10] 6.76 µM | [13] 8.6 µM | [14] 5.82 µM | [15] 8.66 µM | [16] 8.41 µM | [19] 5.51 µM

CCOP(=S)(OCC)SCCS(=O)(=O)CC
not listed: [17]
inactive: all other assays above

CCOC(=O)/C=C(C)/C=C/C[C@@H](C)CCCC(C)C
inactive: [2] | [4] | [6] | [7] | [10] | [19]
active: [1] 28.1 µM | [3] 30.8 µM | [5] 36.4 µM | [8] 25.2 µM | [9] 34.3 µM | [11] 5.42 µM | [13] 33 µM | [14] 20 µM | [15] 30.6 µM | [16] 20 µM | [18] 20 µM | [20] 20 µM

Oc1c(I)cc(I)cc1I
active: [1] 9.5 µM | [2] 11.5 µM | [3] 34.9 µM | [5] 10.3 µM | [6] 6.77 µM | [7] 13 µM | [8] 12.7 µM | [9] 20 µM | [12] 12.7 µM | [13] 12.5 µM | [14] 3.97 µM | [15] 20 µM | [16] 4.41 µM | [19] 1.83 µM
inactive: [4] | [10] | [11] | [18] | [20]

CN(C)N=O
not listed: [17]
inactive: all other assays above
